Measured values as given in PubChem BioAssay AID1159580 (chemical genetic matrix, 2015).
Where “and” joins values, the source holds several entries; their conditions need not be identical. Identical values can stand only once. Screen size: about 5,500 compounds; about 2,000 (36%) were called active. Roughly 18% stayed inconclusive and do not appear here. Cut-off read from the data, not from the text of the source: active = normalized growth mostly below about 0.91 (no sharp cut-off); inconclusive = no clear call, values can overlap the other calls; inactive = mostly above about 0.92. This is one part of the list.

Assay: chemical genetic growth profiling, strain panel (AID 1159580);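 note: tested at 20 µM; growth read once vehicle control cultures reached saturation at 30 °C; 1 = growth at the plate median or of vehicle wells; lower values mean less growth of the strain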
Details: S. cerevisiae deletion strains, growth OD

Measured: normalized growth

C=C(CC)C(=O)c1ccc(OCC(=O)O)c(Cl)c1Cl
1 (inactive) and 0.835 (active): locus YJL095W, strain BCK1, stronger effect = lower value
inactive: locus YAL013W, strain DEP1, stronger effect = lower value 0.984 | locus YAL021C, strain ccr4, stronger effect = lower value 1 | locus YAL026C, strain drs2, stronger effect = lower value 0.98 | locus YAL030W, strain snc1, stronger effect = lower value 1.01 | locus YBL061C, strain skt5, stronger effect = lower value 1 | locus YBR009C, strain hhf1, stronger effect = lower value 1.01 | locus YBR021W, strain FUR4, stronger effect = lower value 1.02 | locus YBR023C, strain chs3, stronger effect = lower value 1.03 | locus YBR171W, strain sec66, stronger effect = lower value 1.01 | locus YBR229C, strain ROT2, stronger effect = lower value 0.951 | locus YBR231C, strain swc5, stronger effect = lower value 0.972 | locus YBR279W, strain paf1, stronger effect = lower value 1.01 | locus YCL011C, strain gbp2, stronger effect = lower value 1.03 | locus YCL016C, strain dcc1, stronger effect = lower value 1.04 | locus YCL029C, strain bik1, stronger effect = lower value 0.973 | locus YCL061C, strain MRC1, stronger effect = lower value 1.03 | locus YCL069W, strain vba3, stronger effect = lower value 1 | locus YCR088W, strain abp1, stronger effect = lower value 1.01 | locus YDL005C, strain med2, stronger effect = lower value 0.999 | locus YDL035C, strain GPR1, stronger effect = lower value 0.988 | locus YDL040C, strain nat1, stronger effect = lower value 0.994 | locus YDL074C, strain BRE1, stronger effect = lower value 0.986 | locus YDL101C, strain DUN1, stronger effect = lower value 0.983 | locus YDL134C, strain PPH21, stronger effect = lower value 0.972 | locus YDL192W, strain arf1, stronger effect = lower value 0.972 | locus YDR001C, strain nth1, stronger effect = lower value 1 | locus YDR069C, strain doa4, stronger effect = lower value 0.99 | locus YDR101C, strain arx1, stronger effect = lower value 0.92 | locus YDR137W, strain rgp1, stronger effect = lower value 1.01 | locus YDR150W, strain NUM1, stronger effect = lower value 0.976 | locus YDR159W, strain sac3, stronger effect = lower value 0.955 | locus YDR162C, strain NBP2, stronger effect = lower value 0.966 | locus YDR195W, strain ref2 0.974 | locus YDR297W, strain sur2, stronger effect = lower value 1.02 | locus YDR318W, strain mcm21, stronger effect = lower value 0.992 | locus YDR334W, strain swr1, stronger effect = lower value 1 | locus YDR335W, strain msn5, stronger effect = lower value 1.01 | locus YDR388W, stronger effect = lower value 0.972 | locus YDR392W, strain spt3, stronger effect = lower value 0.948 | locus YDR502C, strain sam2, stronger effect = lower value 0.984 | locus YEL003W, strain gim4, stronger effect = lower value 0.985 | locus YEL037C, strain rad23, stronger effect = lower value 1 | locus YEL061C, strain CIN8 (second series), stronger effect = lower value 1 | locus YEL061C, strain CIN8, stronger effect = lower value 0.996 | locus YER015W, strain faa2, stronger effect = lower value 0.993 | locus YER016W, strain bim1, stronger effect = lower value 0.993 | locus YER110C, stronger effect = lower value 0.963 | locus YER111C, strain swi4, stronger effect = lower value 1 | locus YER155C, strain BEM2 (second series), stronger effect = lower value 0.997 | locus YER155C, strain BEM2, stronger effect = lower value 0.998 | locus YER167W, strain BCK2, stronger effect = lower value 1 | locus YFR010W, strain ubp6, stronger effect = lower value 1.01 | locus YGL078C, strain dbp3, stronger effect = lower value 0.954 | locus YGL086W, strain mad1, stronger effect = lower value 0.977 | locus YGL167C, strain pmr1, stronger effect = lower value 1.01 | locus YGL173C, strain kem1, stronger effect = lower value 1 | locus YGL227W, strain vid30, stronger effect = lower value 1.01 | locus YGL240W, strain doc1, stronger effect = lower value 1.02 | locus YGL248W, strain PDE1, stronger effect = lower value 0.985 | locus YGL253W, strain hxk2, stronger effect = lower value 0.988 | locus YGR078C, strain PAC10, stronger effect = lower value 0.964 | locus YGR135W, strain pre9, stronger effect = lower value 1.05 | locus YGR229C, strain SMI1, stronger effect = lower value 1 | locus YGR252W, strain gcn5, stronger effect = lower value 1.2 | locus YHR013C, strain ard1, stronger effect = lower value 1.04 | locus YHR027C, strain rpn1, stronger effect = lower value 1.02 | locus YHR030C, strain SLT2, stronger effect = lower value 0.985 and 0.868 | locus YHR079C, strain IRE1 (second series), stronger effect = lower value 0.982 | locus YHR079C, strain IRE1, stronger effect = lower value 0.869 | locus YHR094C, strain hxt1, stronger effect = lower value 0.955 | locus YHR129C, strain ARP1, stronger effect = lower value 0.977 | locus YHR142W, strain chs7, stronger effect = lower value 1.04 | locus YHR200W, strain rpn10, stronger effect = lower value 0.984 | locus YIL066C, strain RNR3, stronger effect = lower value 0.968 | locus YIL073C, strain SPO22, stronger effect = lower value 0.995 | locus YIR030C, strain dcg1, stronger effect = lower value 0.993 | locus YJL092W, strain hpr5, stronger effect = lower value 1.01 | locus YJL095W, strain BCK1 (second series), stronger effect = lower value 1.03 | locus YJL115W, strain asf1, stronger effect = lower value 1 | locus YJL129C, strain trk1, stronger effect = lower value 1.02 | locus YJL134W, strain LCB3, stronger effect = lower value 0.983 | locus YJL154C, strain vps35, stronger effect = lower value 0.997 | locus YJL164C, strain tpk1, stronger effect = lower value 1.03 | locus YJL166W, strain qcr8, stronger effect = lower value 1.05 | locus YJL168C, strain set2, stronger effect = lower value 0.971 | locus YJL187C, strain SWE1 (second series), stronger effect = lower value 0.968 | locus YJL187C, strain SWE1, stronger effect = lower value 1 | locus YJR043C, strain POL32, stronger effect = lower value 0.981 | locus YJR075W, strain HOC1, stronger effect = lower value 0.982 | locus YKL009W, strain mrt4, stronger effect = lower value 0.923 | locus YKL085W, strain MDH1 (second series), stronger effect = lower value 0.938 | locus YKL085W, strain MDH1, stronger effect = lower value 0.938 | locus YKL160W, strain elf1, stronger effect = lower value 1.06 | locus YKR001C, strain vps1, stronger effect = lower value 0.906 | locus YKR026C, strain gcn3, stronger effect = lower value 1 | locus YKR091W, strain srl3, stronger effect = lower value 1.01 | locus YLL001W, strain dnm1, stronger effect = lower value 1.05 | locus YLL026W, stronger effect = lower value 1.01 | locus YLL041C, strain sdh2, stronger effect = lower value 1 | locus YLR027C, strain aat2, stronger effect = lower value 0.995 | locus YLR039C, strain RIC1, stronger effect = lower value 0.91 | locus YLR058C, strain SHM2, stronger effect = lower value 0.972 | locus YLR102C, strain apc9, stronger effect = lower value 0.972 | locus YLR221C, strain rsa3, stronger effect = lower value 1.04 | locus YLR258W, strain gsy2, stronger effect = lower value 1.02 | locus YLR262C, strain YPT6 (second series), stronger effect = lower value 1.01 | locus YLR262C, strain YPT6, stronger effect = lower value 0.873 | locus YLR268W, strain sec22, stronger effect = lower value 0.99 | locus YLR320W, strain mms22, stronger effect = lower value 1.08 | locus YLR330W, strain CHS5, stronger effect = lower value 0.978 | locus YLR342W, strain FKS1 (second series), stronger effect = lower value 0.983 | locus YLR342W, strain FKS1, stronger effect = lower value 1.01 | locus YLR357W, strain rsc2, stronger effect = lower value 0.995 | locus YLR370C, strain arc18, stronger effect = lower value 1.02 | locus YLR371W, strain rom2, stronger effect = lower value 0.953 | locus YLR384C, strain iki3, stronger effect = lower value 1.01 | locus YLR418C, strain cdc73, stronger effect = lower value 1 | locus YML016C, strain PPZ1, stronger effect = lower value 0.982 | locus YML032C, strain rad52, stronger effect = lower value 0.962 | locus YML120C, strain ndi1, stronger effect = lower value 1.05 | locus YML124C, strain tub3, stronger effect = lower value 0.98 | locus YMR058W, strain fet3, stronger effect = lower value 1 | locus YMR078C, strain ctf18, stronger effect = lower value 0.962 | locus YMR125W, strain sto1, stronger effect = lower value 1.02 | locus YMR129W, stronger effect = lower value 1.01 | locus YMR205C, strain PFK2, stronger effect = lower value 1.06 | locus YMR223W, strain ubp8, stronger effect = lower value 1.02 | locus YMR231W, strain pep5, stronger effect = lower value 0.978 | locus YMR307W, strain GAS1, stronger effect = lower value 1 | locus YNL067W, strain RPL9B, stronger effect = lower value 0.986 | locus YNL071W, strain lat1, stronger effect = lower value 1.01 | locus YNL209W, strain ssb2, stronger effect = lower value 1.02 | locus YNL233W, strain BNI4, stronger effect = lower value 0.988 | locus YNL248C, strain rpa49, stronger effect = lower value 1.01 | locus YNL250W, strain rad50, stronger effect = lower value 0.913 | locus YNL298W, strain CLA4, stronger effect = lower value 0.912 | locus YNL307C, strain MCK1, stronger effect = lower value 0.98 | locus YNL322C, strain KRE1 (second series), stronger effect = lower value 1.02 | locus YNR049C, strain mso1, stronger effect = lower value 1.01 | locus YNR052C, strain pop2, stronger effect = lower value 0.981 | locus YOL006C, strain TOP1, stronger effect = lower value 1 | locus YOL012C, strain htz1 1.29 | locus YOL147C, strain pex11, stronger effect = lower value 0.99 | locus YOR001W, strain rrp6, stronger effect = lower value 0.948 | locus YOR061W, strain CKA2, stronger effect = lower value 0.964 | locus YOR069W, strain VPS5, stronger effect = lower value 0.988 | locus YOR070C, strain gyp1, stronger effect = lower value 1.04 | locus YOR080W, strain dia2, stronger effect = lower value 1.01 | locus YOR083W, strain WHI5, stronger effect = lower value 1.05 | locus YOR106W, strain vam3, stronger effect = lower value 1.04 | locus YOR136W, strain idh2, stronger effect = lower value 0.979 | locus YOR144C, strain elg1, stronger effect = lower value 0.989 | locus YOR184W, strain ser1, stronger effect = lower value 0.991 | locus YOR231W, strain MKK1, stronger effect = lower value 0.909 | locus YOR265W, strain rbl2, stronger effect = lower value 1.01 | locus YOR270C, strain vph1, stronger effect = lower value 1.08 | locus YOR290C, strain snf2, stronger effect = lower value 1.01 | locus YOR316C, strain cot1, stronger effect = lower value 0.96 | locus YPL051W, strain arl3, stronger effect = lower value 0.992 | locus YPL078C, strain atp4, stronger effect = lower value 1.04 | locus YPL106C, strain sse1, stronger effect = lower value 1.01 | locus YPL240C, strain hsp82, stronger effect = lower value 1.02 | locus YPL241C, strain CIN2, stronger effect = lower value 0.983 | locus YPL256C, strain CLN2, stronger effect = lower value 0.899 | locus YPR119W, strain clb2, stronger effect = lower value 0.973 | locus YPR163C, strain tif3, stronger effect = lower value 0.981 | locus YPR167C, strain met16, stronger effect = lower value 0.989 | strain wtn01, stronger effect = lower value 0.997
active: locus YDL185W, strain tfp1, stronger effect = lower value 0.882 | locus YIL125W, strain kgd1, stronger effect = lower value 0.927 | locus YJR066W, strain TOR1, stronger effect = lower value 0.708 | locus YKL068W, stronger effect = lower value 0.91 | locus YLR113W, strain HOG1, stronger effect = lower value 0.551 | locus YNL183C, strain NPR1, stronger effect = lower value 0.828 | locus YNL271C, strain bni1, stronger effect = lower value 0.917 | locus YPR141C, strain kar3, stronger effect = lower value 0.902
